# Where “and” joins values, the source holds several entries; their conditions need not be identical. Equal values may be shown once.
# Test system: HL-1
# Test: cardiomyocyte survival under oxidative or metabolic stress – cell-based, panel, H9c2 and HL-1, ATP luminescence, set 2, SAR follow-up (AID 651871);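 note: cells exposed to stressor for 2 h before ATP readout; reference of the scale not given here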
# Conditions: H9c2/HL-1 cardiomyocytes, 2-deoxyglucose stress, with 2-deoxyglucose, run 13, at 19.8 µM (top of the series)
smiles,measurement,value
COc1ccc2c(c1OC)C(=O)N1c3ccccc3C(=O)N(Cc3cccc(Cl)c3Cl)C21 (stereo unspecified),activity (protection/inhibition),84.6% and 38.5%
